# Test results taken from PubChem BioAssay (NCATS).
# Values joined by “and” are separate entries in the source; they are usually repeats but may differ in a detail not shown here. Equal entries are not always repeated. Results filed as inconclusive are left out. A call without a number means that no potency is given here. The source holds several records for some structures; these can differ, active in one and inactive in another. Active and inactive are the calls of the source. Unless noted, calls come from the whole dose curve; as a rule, active = well fitted curve in the direction sought with a large enough effect; inconclusive = small, poorly fitted or top-dose-only effect, or another doubt; inactive = no such curve, though single readings can be large; an effect the other way counts as inactive or inconclusive.
# Assays:
# [1] = test system: Hek293T; assay: Primary qHTS to identify gynecologic anti-cancer compounds using libraries of approved drugs and bioactive compounds (AID 1345084); details: Gynecologic cancer cell panel viability, ATPlite luminescence, 48 h, control line for the selectivity index; series mostly up to 57.5 µM; note: nearly all actives have a fitted effect of over 55% in size; note: potency is the fitted concentration of half-maximal effect
# Method in brief: (§1)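 Luminescence from the ATPlite ATP-monitoring reagent indicates viable cell number; lower signal means cytotoxicity. Cells received compound 16 h after seeding and were exposed for 48 h across five concentrations.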
# [2] = test system: JEG-3; assay: as above; details: Gynecologic cancer cell panel viability, ATPlite luminescence, 48 h; series mostly up to 57.5 µM
# Method in brief: as §1
# [3] = test system: PA-1; assay: as above; details: Gynecologic cancer cell panel viability, ATPlite luminescence, 48 h; series mostly up to 57.5 µM
# Method in brief: as §1
# [4] = test system: SKOV3; assay: as above; details: Gynecologic cancer cell panel viability, ATPlite luminescence, 48 h; series mostly up to 57.5 µM
# Method in brief: as §1
# [5] = test system: Tov-21-G; assay: as above; details: Gynecologic cancer cell panel viability, ATPlite luminescence, 48 h; series mostly up to 57.5 µM
# Method in brief: as §1
# [6] = test system: Tov112D; assay: as above; details: Gynecologic cancer cell panel viability, ATPlite luminescence, 48 h; series mostly up to 57.5 µM
# Method in brief: as §1
# [7] = Drug repurposing screens with cells derived from glioblastoma tumor samples (AID 1345199); details: GBM patient neurospheres viability, ATP luminescence, 48 h; note: nearly all actives have a fitted effect of over 40% in size; note: potency is the fitted concentration of half-maximal effect
# Method in brief: (§2)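 Four patient lines of CD133+ GBM neurospheres were screened at several concentrations; hits were retested in those lines plus three slower-growing GBM lines, using 48-hour treatment and ATP-based viability.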
# [8] = test system: astro; assay: as above; details: viability, ATP luminescence, 48 h; series mostly up to 45.9 µM
# Method in brief: as §2
# [9] = test system: OV90; assay: Primary qHTS to identify gynecologic anti-cancer compounds using libraries of approved drugs and bioactive compounds (AID 1345084); details: Gynecologic cancer cell panel viability, ATPlite luminescence, 48 h; series mostly up to 57.5 µM; note: nearly all actives have a fitted effect of over 55% in size; note: potency is the fitted concentration of half-maximal effect
# Method in brief: as §1
# [10] = target: Nuclear receptor subfamily 1 group I member 2 (Rattus norvegicus) (UniProt Q9R1A7); assay: qHTS assay for small molecule activators of the rat pregnane X receptor (rPXR) signaling pathway (AID 651751; call rule not given here); details: rPXR reporter cells, luciferase (One-Glo), 24 h
# [11] = qHTS assay for small molecule activators of the human pregnane X receptor (PXR) signaling pathway (AID 720659; call rule not given here)
# [12] = at 20 µM (top of the series), tumour line C
# [13] = at 21.2 µM (top of the series), tumour line B
# [14] = at 46.1 µM (top of the series), tumour line C
# [15] = at 45.9 µM (top of the series), tumour line B
# [16] = at 45.9 µM (top of the series), tumour line D
# [17] = at 46 µM (top of the series), tumour line A
# Chain of Nuclear receptor subfamily 1 group I member 2 (Rattus norvegicus) (Q9R1A7 whole entry, looked up): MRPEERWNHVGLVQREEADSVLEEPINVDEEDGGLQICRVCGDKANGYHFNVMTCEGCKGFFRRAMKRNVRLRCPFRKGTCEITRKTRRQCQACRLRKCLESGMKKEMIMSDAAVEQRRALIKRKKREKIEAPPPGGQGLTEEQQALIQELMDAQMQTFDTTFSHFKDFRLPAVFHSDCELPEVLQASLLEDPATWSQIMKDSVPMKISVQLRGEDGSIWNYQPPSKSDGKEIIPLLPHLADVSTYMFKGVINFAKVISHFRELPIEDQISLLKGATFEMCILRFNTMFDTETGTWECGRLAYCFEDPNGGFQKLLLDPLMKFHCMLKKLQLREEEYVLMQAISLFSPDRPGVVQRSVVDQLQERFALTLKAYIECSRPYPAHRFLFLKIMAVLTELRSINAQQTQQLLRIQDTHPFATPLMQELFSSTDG
structure (smiles),measurement,setting,value
C/C(=C(\CCOP(=O)(O)O)SC(=O)c1ccccc1)N(C=O)Cc1cnc(C)nc1N,"activity change, negative = cytotoxicity",[1],-6.19% [at 6.55 µM] (inactive)
same,"activity change, negative = cytotoxicity",[2],-14.5% [at 6.55 µM] (inactive)
same,"activity change, negative = cytotoxicity",[3],12.8% [at 6.55 µM] (inactive)
same,"activity change, negative = cytotoxicity",[4],16.3% [at 6.55 µM] (inactive)
same,"activity change, negative = cytotoxicity",[5],4.62% [at 6.55 µM] (inactive)
same,"activity change, negative = cytotoxicity",[6],5.69% [at 6.55 µM] (inactive)
same,"activity, negative = cell killing",[7]; [12],-2.37% (inactive)
same,"activity, negative = cell killing",[7]; [13],1.9% (inactive)
same,"activity, negative = cell killing","[7]; at 21.2 µM (top of the series), tumour line D",-14.8% (inactive)
same,"activity, negative = cell killing","[7]; at 21.3 µM (top of the series), tumour line A",-14% (inactive)
same,Potency,[8],inactive
CN(C)CCCN1c2ccccc2CCc2ccccc21,Potency,[2],inactive
same,"activity, negative = cell killing",[7]; [14],-2.23% (inactive)
same,Potency,[7]; tumour line A,4.47 µM (active)
same,Potency,[7]; tumour line D,12.6 µM (active)
CC(C)c1c(C(=O)Nc2ccccc2)c(-c2ccccc2)c(-c2ccc(F)cc2)n1CC[C@@H](O)C[C@@H](O)CC(=O)O,Potency,[1],inactive
same,Potency,[2],inactive
same,Potency,[9],inactive
same,Potency,[4],inactive
same,Potency,[5],inactive
same,Potency,[6],inactive
same,Potency,[8],11.2 µM (active)
[Cl][In]([Cl])[Cl],Potency,[2],inactive
same,Potency,[9],inactive
same,Potency,[3],inactive
same,Potency,[4],inactive
same,Potency,[5],inactive
same,Potency,[6],inactive
same,Potency,[8],inactive
same,max response,[10],-5.11% (inactive)
same,outcome,[11],inactive
NC(=O)c1ncn([C@@H]2O[C@H](CO)[C@@H](O)[C@H]2O)n1,Potency,[1],inactive
same,Potency,[2],inactive
same,Potency,[6],inactive
same,"activity, negative = cell killing",[7]; [15],-11% (inactive)
same,"activity, negative = cell killing",[7]; [16],-8.98% (inactive)
same,"activity, negative = cell killing",[7]; [17],-27.6% (inactive)
same,"activity, negative = cell killing",[7]; [14],-10.2% (inactive)
same,Potency,[8],inactive
same,max response,[10],-13.6% (inactive)
same,outcome,[11],inactive
Cc1cc(N)c2ccccc2[n+]1CCCCCCCCCC[n+]1c(C)cc(N)c2ccccc21,Potency,[2],inactive
same,Potency,[3],22.4 µM (active)
same,Potency,[6],inactive
CN(C)CCN(Cc1ccccc1)c1ccccn1,Potency,[2],inactive
same,Potency,[9],inactive
same,Potency,[3],inactive
same,Potency,[4],inactive
same,Potency,[5],inactive
same,Potency,[6],inactive
same,"activity, negative = cell killing",[7]; [15],-8.05% (inactive)
same,"activity, negative = cell killing",[7]; [14],-4.16% (inactive)
same,Potency,[7]; tumour line A,5.62 µM (active)
same,Potency,[8],inactive
CC(CN(C)C)CN1c2ccccc2CCc2ccccc21 (centres undefined),Potency,[1],inactive
same,Potency,[2],inactive
same,Potency,[3],inactive
same,Potency,[4],inactive
same,Potency,[5],inactive
same,Potency,[6],inactive
same,"activity, negative = cell killing",[7]; [12],-0.604% (inactive)
same,"activity, negative = cell killing",[7]; [13],-19% (inactive)
same,Potency,[7]; tumour line A,6.31 µM (active)
same,Potency,[8],inactive
CNCCCC1c2ccccc2C=Cc2ccccc21,Potency,[2],inactive
same,Potency,[4],inactive
same,"activity, negative = cell killing",[7]; [12],3.37% (inactive)
same,Potency,[7]; tumour line A,6.31 µM (active)
CC(CN1c2ccccc2Sc2ccccc21)N(C)C (centres undefined),Potency,[1],inactive
same,Potency,[2],inactive
same,Potency,[3],inactive
same,Potency,[4],inactive
same,Potency,[5],inactive
same,Potency,[6],inactive
same,"activity, negative = cell killing",[7]; [14],-1.52% (inactive)
same,Potency,[7]; tumour line A,14.1 µM (active)
same,Potency,[7]; tumour line B,20 µM (active)
same,Potency,[7]; tumour line D,22.4 µM (active)
same,Potency,[8],20 µM (active)
same,max response,[10],3.22% (inactive)
OCc1cc(C(O)CNCCCCCCOCCCCc2ccccc2)ccc1O (centres undefined),Potency,[2],inactive
same,Potency,[5],inactive
same,Potency,[6],inactive
same,"activity, negative = cell killing",[7]; [14],2.29% (inactive)
same,Potency,[7]; tumour line A,7.08 µM (active)
same,Potency,[7]; tumour line B,20 µM (active)
same,Potency,[7]; tumour line D,20 µM (active)
same,Potency,[8],11.2 µM (active)
CSc1ccc2c(c1)N(CCC1CCCCN1C)c1ccccc1S2 (centres undefined),Potency,[1],inactive
same,Potency,[6],28.2 µM (active)
same,"activity, negative = cell killing",[7]; [14],-0.209% (inactive)
same,Potency,[7]; tumour line A,2.82 µM (active)
same,Potency,[7]; tumour line B,20 µM (active)
same,Potency,[7]; tumour line D,5.01 µM (active)
same,Potency,[8],20 µM (active)
CNCCC(Oc1ccc(C(F)(F)F)cc1)c1ccccc1 (centres undefined),Potency,[2],inactive
same,Potency,[6],inactive
same,"activity, negative = cell killing",[7]; [14],-4.69% (inactive)
same,Potency,[7]; tumour line A,3.55 µM (active)
same,Potency,[7]; tumour line B,20 µM (active)
CN(C)CCC=C1c2ccccc2CCc2ccccc21,Potency,[2],inactive
same,Potency,[3],inactive
same,Potency,[4],inactive
same,Potency,[5],inactive
same,Potency,[6],inactive
same,max response,[10],4.03% (inactive) and -3.34% (inactive)
NC(=O)N/N=C/c1ccc([N+](=O)[O-])o1,Potency,[1],inactive
same,Potency,[9],inactive
same,Potency,[3],inactive
same,Potency,[4],14.1 µM (active) and inactive
same,Potency,[5],39.8 µM (active) and inactive
same,Potency,[6],inactive
same,"activity, negative = cell killing",[7]; [15],2.52% (inactive)
same,"activity, negative = cell killing",[7]; [16],-11.8% (inactive)
same,"activity, negative = cell killing",[7]; [17],-13.9% (inactive)
same,"activity, negative = cell killing",[7]; [14],14.2% (inactive)
same,Potency,[8],inactive
same,max response,[10],-8.95% (inactive) and -7.82% (inactive)
same,outcome,[11],inactive
CN(C)CCCO[C@@H]1[C@H]2OC(C)(C)O[C@H]2O[C@@H]1C(O)CO (some centres undefined),Potency,[2],inactive
same,Potency,[9],inactive
same,Potency,[3],inactive
same,Potency,[4],inactive
same,Potency,[5],inactive
same,Potency,[6],inactive
same,"activity, negative = cell killing",[7]; [15],-1.76% (inactive)
same,"activity, negative = cell killing",[7]; [16],-18.3% (inactive)
same,"activity, negative = cell killing",[7]; [14],-10.9% (inactive)
same,Potency,[8],inactive
NC1[C@H]2CN(c3nc4c(cc3F)c(=O)c(C(=O)O)cn4-c3ccc(F)cc3F)C[C@@H]12 (some centres undefined),Potency,[2],inactive
same,Potency,[9],inactive
same,Potency,[6],inactive
same,"activity, negative = cell killing",[7]; [15],-29.1% (inactive)
CC(=O)c1ccc2c(c1)N(CCCN(C)C)c1ccccc1S2,Potency,[1],inactive
same,Potency,[2],inactive
same,Potency,[3],inactive
same,Potency,[5],inactive
same,Potency,[6],inactive
same,"activity, negative = cell killing",[7]; [12],-20.2% (inactive)
same,"activity, negative = cell killing",[7]; [13],-19.6% (inactive)
same,Potency,[7]; tumour line A,10 µM (active)
same,Potency,[8],inactive
CNCC(O)c1ccc(O)c(O)c1 (centres undefined),Potency,[1],inactive
same,Potency,[2],inactive
same,Potency,[9],inactive
same,Potency,[4],28.2 µM (active)
same,Potency,[5],inactive
same,Potency,[6],inactive
CC[N+](CC)(CC)CCOc1ccc(/C=C/c2ccccc2)cc1,Potency,[2],31.6 µM (active)
same,Potency,[9],17.8 µM (active)
same,Potency,[3],2.51 µM (active)
same,Potency,[4],10 µM (active)
same,Potency,[5],25.1 µM (active)
NC1CCN(c2cccc(Cl)n2)CC1,Potency,[1],inactive
same,Potency,[2],inactive
same,Potency,[9],inactive
same,Potency,[4],inactive
same,Potency,[5],inactive
same,Potency,[6],inactive
same,"activity, negative = cell killing",[7]; [15],-8.95% (inactive)
same,"activity, negative = cell killing",[7]; [16],3.86% (inactive)
same,"activity, negative = cell killing",[7]; [14],-16% (inactive)
same,Potency,[7]; tumour line A,11.2 µM (active)
same,Potency,[8],inactive
